The source of these data is PubChem BioAssay.

The nature of experiment [1]: Wnt pathway potentiators raising nuclear beta-catenin – imaging, WNT3A-conditioned medium, mouse C2C12, NPC library, primary screen (AID 1117326; in the data active means nuclear beta-catenin stimulation mostly above about 4.2%, no sharp cut-off; inactive means mostly below about 10%; further: reference of the scale not given here). As to conditions: stronger effect = higher value.
Experiment [2] is described as follows: stimulators of insulin release from INS-1E, primary screen, cell-based, 5 mM glucose, NPC library (AID 1117329;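 active means compound raises insulin release from rat beta cells at 5 mM glucose, no numeric limit stated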; further: reference of the scale not given here). As to conditions: rat INS-1E insulin secretion, at 10 µM, stronger effect = higher value.
The nature of experiment [3]: growth inhibition of GSK3B-pretreated HCT116 cells – cell-based, CellTiter-Glo, 0.2 to 20 µM (AID 1117336;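 active means compounds lowering colon cancer cell viability after pretreatment blocking the GSK3B kinase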). The following applies: HCT116 viability after GSK3B inhibitor, at 20 µM, stronger effect = higher value.
Experiment [4] is described as follows: inhibition of endothelial tube formation, primary screen, imaging, VEGF stimulated, CD31 staining, tube area, NPC library (AID 1117340). The following applies: VEGF-stimulated ADSC/ECFC co-culture, at 10 µM, stronger effect = higher value.
Experiment [5] can be described thus: GLP1 release stimulators, primary, NCI-H716, NPC library (AID 1117341;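 active means compound raises GLP1 secretion from the human gut endocrine cells, with no numeric limit stated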; further: reference of the scale not given here). As to conditions: NCI-H716 cells, at 10 µM, stronger effect = higher value.
A short description of experiment [6]: HCT116 colon cancer cell growth inhibition, primary screen, CellTiter-Glo luminescence, NPC library (AID 1117342;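 active means compounds that lower survival of HCT116 colon cancer cells in the luminescence readout, no numeric limit stated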). The following applies: at 20 µM (top of the series).
Experiment [7] in a line: reduced SW480 viability measured with CellTiter-Glo, NPC library, primary (AID 1117343;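 active means compounds that lower viability of the colon cancer cells in the luminescence readout, with no numeric limit stated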). The following applies: CellTiter-Glo luminescence; at 20 µM (top of the series).
The nature of experiment [8]: NPC library primary testing for decreased DLD-1 cell viability via CellTiter-Glo (AID 1117346;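 active means compounds that lower survival of DLD-1 colon cancer cells in the luminescence readout, no cutoff given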). As to conditions: DLD-1 viability, CellTiter-Glo luminescence; at 20 µM (top of the series).

The source made the active and inactive calls.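 How the source made its calls, unless noted: active means compound that reduces growth-factor-driven endothelial tube area in a mixed cell culture, no cutoff stated; inactive means the rest.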

As for `CCCC(=O)Nc1ccc(O)c(C(C)=O)c1`, the nuclear beta-catenin stimulation in experiment [1] (at 10 µM) is 1.7% (inactive); in experiment [1] (stimulation, at 2 µM), 0.4%. In addition, the insulin secretion stimulation in experiment [2] is 3.1% (inactive). Also, the viability decrease in experiment [3] was -4.4% (inactive). The tube area decrease in experiment [4] is -7% (inactive). For the same compound, the GLP1 secretion stimulation in experiment [5] is -3.4% (inactive). Further, in experiment [6], the inhibition of viability is 2.9% (inactive). The viability decrease (inhibition) in experiment [7] was -3.5% (inactive); in experiment [8], 2.6% (inactive).

As to `NCc1ccccc1Sc1ccccc1CO`, the nuclear beta-catenin stimulation in experiment [1] (at 10 µM) is 0.6% (inactive); in experiment [1] (stimulation, at 2 µM) it was 1%. For the same compound, in experiment [2], the insulin secretion stimulation is -0.8% (inactive). In experiment [3], the viability decrease is -138% (inactive). The tube area decrease in experiment [4] was -11.8% (inactive). Further, the GLP1 secretion stimulation in experiment [5] was 3.3% (inactive). For the same compound, in experiment [6], the inhibition of viability was 6.13% (inactive). Besides, the viability decrease (inhibition) was 29.2% (inactive) in experiment [7] and -10.7% (inactive) in experiment [8].

For `CN(C)[C@@H]1C(=O)C(C(N)=O)=C(O)[C@@]2(O)C(=O)C3=C(O)c4c(O)cccc4C[C@H]3C[C@@H]12`, the nuclear beta-catenin stimulation in experiment [1] (at 10 µM) is 11% (inactive); in experiment [1] (stimulation, at 2 µM), -0.5%. For the same compound, the insulin secretion stimulation in experiment [2] was -3% (inactive). Also, the viability decrease in experiment [3] was 98.1% (active). The tube area decrease in experiment [4] was -5.9% (inactive). Further, the GLP1 secretion stimulation in experiment [5] was 18.7% (inactive). In addition, in experiment [6], the inhibition of viability is 75.5% (active). Also, the values for the viability decrease (inhibition) in experiment [7] and in experiment [8] were 100% (active) and 89.5% (active), respectively.

On to `O=Cc1ccccc1C=O`, for which the nuclear beta-catenin stimulation in experiment [1] (at 10 µM) is -0.8% (inactive); in experiment [1] (stimulation, at 2 µM), 0.2%. Further, the insulin secretion stimulation in experiment [2] was -0.6% (inactive). Besides, the viability decrease in experiment [3] is 1.65% (inactive). Also, the tube area decrease in experiment [4] is 9.9% (inactive). The GLP1 secretion stimulation in experiment [5] is 2.6% (inactive). In experiment [6], the inhibition of viability is -1.7% (inactive). The viability decrease (inhibition) is 12.2% (inactive) in experiment [7] and -1.7% (inactive) in experiment [8].

`O=C(CO)[C@@H](O)[C@H](O)[C@@H](O)CO`: the nuclear beta-catenin stimulation was -1.8% (inactive) in experiment [1] (at 10 µM) and -0.9% in experiment [1] (stimulation, at 2 µM). In experiment [2], the insulin secretion stimulation was 3% (inactive). The viability decrease in experiment [3] is -1.5% (inactive). For the same compound, the tube area decrease in experiment [4] was -29.2% (inactive). Also, the GLP1 secretion stimulation in experiment [5] is -2.6% (inactive). The inhibition of viability in experiment [6] is 8.2% (inactive). Also, the viability decrease (inhibition) in experiment [7] is 4.9% (inactive); in experiment [8], 3.2% (inactive).

Take `COC(=O)C1=C(C)NC(C)=C(C(=O)OCC(C)=O)C1c1ccccc1[N+](=O)[O-]` (stereo unspecified): the nuclear beta-catenin stimulation in experiment [1] (at 10 µM) is 1.6% (inactive); in experiment [1] (stimulation, at 2 µM), 1.2%. For the same compound, the insulin secretion stimulation in experiment [2] was -0.3% (inactive). Besides, in experiment [3], the viability decrease was 25.5% (inactive). In addition, the tube area decrease in experiment [4] was 7% (inactive). Moreover, in experiment [5], the GLP1 secretion stimulation was -2.7% (inactive). In addition, the inhibition of viability in experiment [6] is 39.1% (inactive). Moreover, the viability decrease (inhibition) in experiment [7] is 69.6% (active); in experiment [8] it was 28.3% (inactive).

Regarding `CCOC(=O)C(=O)CCCCCCl`, the nuclear beta-catenin stimulation is 0.6% (inactive) in experiment [1] (at 10 µM) and -1.9% in experiment [1] (stimulation, at 2 µM). For the same compound, the insulin secretion stimulation in experiment [2] was 1.45% (inactive). Also, the viability decrease in experiment [3] is 12.3% (inactive). For the same compound, the tube area decrease in experiment [4] is -8.5% (inactive). Moreover, the GLP1 secretion stimulation in experiment [5] is -1% (inactive). Also, the inhibition of viability in experiment [6] is 12.6% (inactive). The values for the viability decrease (inhibition) in experiment [7] and in experiment [8] were 11.4% (inactive) and 0.1% (inactive), respectively.

Consider `COc1cc(/C=C/C(=O)O[C@H]2CC[C@]34C[C@]35CC[C@]3(C)[C@@H]([C@H](C)CCC=C(C)C)CC[C@@]3(C)[C@@H]5CC[C@H]4C2(C)C)ccc1O`, for which the nuclear beta-catenin stimulation was -1.5% (inactive) in experiment [1] (at 10 µM) and -1.7% in experiment [1] (stimulation, at 2 µM). The insulin secretion stimulation in experiment [2] is 7.6% (inactive). In addition, the viability decrease in experiment [3] is 2.6% (inactive). Further, the tube area decrease in experiment [4] was -12.4% (inactive). Further, the GLP1 secretion stimulation in experiment [5] was 0.5% (inactive). Also, the inhibition of viability in experiment [6] was 10% (inactive). The viability decrease (inhibition) in experiment [7] was -10.1% (inactive); in experiment [8] it was -6.9% (inactive).

For the compound `COc1cc(C(=O)N2CCCCCCC2)cc(OC)c1OC`, the nuclear beta-catenin stimulation was 0.9% (inactive) in experiment [1] (at 10 µM) and -1.2% in experiment [1] (stimulation, at 2 µM). In experiment [2], the insulin secretion stimulation is 5% (inactive). In experiment [3], the viability decrease was -2.3% (inactive). Besides, the tube area decrease in experiment [4] is -2.6% (inactive). Further, the GLP1 secretion stimulation in experiment [5] was 2.6% (inactive). Moreover, the inhibition of viability in experiment [6] was 17.8% (inactive). Also, the viability decrease (inhibition) in experiment [7] is -7.8% (inactive); in experiment [8], 7.8% (inactive).

Regarding `OC[C@H]1O[C@@H](n2cnc3c(=S)nc[nH]c32)[C@H](O)[C@@H]1O`, the nuclear beta-catenin stimulation is -2.5% (inactive) in experiment [1] (at 10 µM) and -0.2% in experiment [1] (stimulation, at 2 µM). In addition, the insulin secretion stimulation in experiment [2] is 0.7% (inactive). Besides, the viability decrease in experiment [3] was 95.3% (active). Further, in experiment [4], the tube area decrease is 95.4% (active). In addition, the GLP1 secretion stimulation in experiment [5] was -1.6% (inactive). Also, in experiment [6], the inhibition of viability is 84.2% (active). The figures for the viability decrease (inhibition) in experiment [7] and in experiment [8] were 78.1% (active) and 73.5% (active), respectively.

In the case of `OC[C@H]1O[C@@H]2O[C@H]3[C@H](O)[C@@H](O)[C@@H](O[C@H]4[C@H](O)[C@@H](O)[C@@H](O[C@H]5[C@H](O)[C@@H](O)[C@@H](O[C@H]6[C@H](O)[C@@H](O)[C@@H](O[C@H]7[C@H](O)[C@@H](O)[C@@H](O[C@H]8[C@H](O)[C@@H](O)[C@@H](O[C@H]1[C@H](O)[C@H]2O)O[C@@H]8CO)O[C@@H]7CO)O[C@@H]6CO)O[C@@H]5CO)O[C@@H]4CO)O[C@@H]3CO`, the nuclear beta-catenin stimulation is 0.1% (inactive) in experiment [1] (at 10 µM) and 0.5% in experiment [1] (stimulation, at 2 µM). Besides, the insulin secretion stimulation in experiment [2] is 1.1% (inactive). Moreover, the viability decrease in experiment [3] was -5.9% (inactive). Also, the tube area decrease in experiment [4] is 2.3% (inactive). Further, in experiment [5], the GLP1 secretion stimulation was -1.9% (inactive). Further, in experiment [6], the inhibition of viability was 1.17% (inactive). Further, the viability decrease (inhibition) was 21% (inactive) in experiment [7] and -3.7% (inactive) in experiment [8].

As for `NC(=O)C(=O)N/N=C/c1ccc([N+](=O)[O-])o1`, the nuclear beta-catenin stimulation in experiment [1] (at 10 µM) was 4.5% (inactive); in experiment [1] (stimulation, at 2 µM), 1.5%. The insulin secretion stimulation in experiment [2] was -3.3% (inactive). The viability decrease in experiment [3] was 17.6% (inactive). The tube area decrease in experiment [4] was 28.8% (inactive). For the same compound, the GLP1 secretion stimulation in experiment [5] is -1.5% (inactive). Moreover, the inhibition of viability in experiment [6] is 0.3% (inactive). For the same compound, the viability decrease (inhibition) in experiment [7] is 89.2% (active); in experiment [8], 23.6% (inactive).

`C[C@H](CN1CCCC1)C(=O)c1ccc(C(F)(F)F)cc1`: the nuclear beta-catenin stimulation is 5.1% (inactive) in experiment [1] (at 10 µM) and -1.9% in experiment [1] (stimulation, at 2 µM). Besides, the insulin secretion stimulation in experiment [2] is 8.3% (inactive). In experiment [3], the viability decrease is -5.5% (inactive). Also, the tube area decrease in experiment [4] is -4% (inactive). Besides, the GLP1 secretion stimulation in experiment [5] is -0.4% (inactive). Besides, the inhibition of viability in experiment [6] was 7.8% (inactive). The figures for the viability decrease (inhibition) in experiment [7] and in experiment [8] were 73.8% (active) and 68.1% (active), respectively.

In the case of `CN=C(N)NC(=O)Nc1c(C)cccc1C`, the nuclear beta-catenin stimulation is -1.8% (inactive) in experiment [1] (at 10 µM) and -0.4% in experiment [1] (stimulation, at 2 µM). Further, the insulin secretion stimulation in experiment [2] was -1.2% (inactive). Moreover, the viability decrease in experiment [3] is -12.4% (inactive). For the same compound, the tube area decrease in experiment [4] was -1.8% (inactive). Moreover, the GLP1 secretion stimulation in experiment [5] was -0.6% (inactive). For the same compound, in experiment [6], the inhibition of viability is 11.3% (inactive). The viability decrease (inhibition) in experiment [7] was -1.5% (active); in experiment [8], -0.9% (inactive).
